The values that follow come from ChEMBL document CHEMBL1961873, “Compounds: GSK PKIS; Assays: Nanosyn kinase panel” (2012).

Assay [1] has as its target Serine/threonine-protein kinase 26 (Homo sapiens) (UniProt Q9P289). The following applies: at 1 µM.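 Note: mean inhibition of MST4 kinase activity, reported from the GSK PKIS inhibitor-set screening panel.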
The target in assay [2] is Serine/threonine-protein kinase PAK 1 (Homo sapiens) (UniProt Q13153). The settings on record: at 0.1 µM.
Assay [3] shares this target. The following applies: at 1 µM.
Assay [4] addresses Serine/threonine-protein kinase PAK 2 (Homo sapiens) (UniProt Q13177). The following applies: at 0.1 µM.
Assay [5] shares this target. The following applies: at 1 µM.
In assay [6] the target is Serine/threonine-protein kinase PAK 3 (Homo sapiens) (UniProt O75914). The settings on record: at 0.1 µM.
Chain of Serine/threonine-protein kinase PAK 3 (Homo sapiens) (O75914 whole entry, looked up): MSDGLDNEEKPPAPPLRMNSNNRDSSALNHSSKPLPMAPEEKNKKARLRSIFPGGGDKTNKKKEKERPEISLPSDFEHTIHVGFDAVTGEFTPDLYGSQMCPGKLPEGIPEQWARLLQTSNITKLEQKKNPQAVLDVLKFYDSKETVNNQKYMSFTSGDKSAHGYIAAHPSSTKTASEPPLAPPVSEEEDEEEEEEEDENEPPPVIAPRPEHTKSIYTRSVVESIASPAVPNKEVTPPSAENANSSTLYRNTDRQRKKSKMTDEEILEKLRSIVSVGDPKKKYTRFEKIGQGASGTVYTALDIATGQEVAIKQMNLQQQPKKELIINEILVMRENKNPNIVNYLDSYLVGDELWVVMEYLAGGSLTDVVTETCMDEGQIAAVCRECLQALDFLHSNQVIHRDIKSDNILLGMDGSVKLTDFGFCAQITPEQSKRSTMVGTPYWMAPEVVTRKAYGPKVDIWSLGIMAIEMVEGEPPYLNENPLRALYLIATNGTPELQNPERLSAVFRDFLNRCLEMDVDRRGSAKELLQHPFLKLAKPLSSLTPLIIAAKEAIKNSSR
The target is the same in assay [7]. The settings on record: at 1 µM.
Assay [8] addresses Serine/threonine-protein kinase PAK 5 (Homo sapiens) (UniProt Q9P286). The settings on record: at 0.1 µM.
For assay [9] the target is unchanged. The following applies: at 1 µM.
In assay [10] the target is Serine/threonine-protein kinase PAK 6 (Homo sapiens) (UniProt Q9NQU5). The following applies: at 0.1 µM.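 Note: mean PAK6 inhibition reported from the GSK PKIS screen.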
Chain of Serine/threonine-protein kinase PAK 6 (Homo sapiens) (Q9NQU5 whole entry, looked up): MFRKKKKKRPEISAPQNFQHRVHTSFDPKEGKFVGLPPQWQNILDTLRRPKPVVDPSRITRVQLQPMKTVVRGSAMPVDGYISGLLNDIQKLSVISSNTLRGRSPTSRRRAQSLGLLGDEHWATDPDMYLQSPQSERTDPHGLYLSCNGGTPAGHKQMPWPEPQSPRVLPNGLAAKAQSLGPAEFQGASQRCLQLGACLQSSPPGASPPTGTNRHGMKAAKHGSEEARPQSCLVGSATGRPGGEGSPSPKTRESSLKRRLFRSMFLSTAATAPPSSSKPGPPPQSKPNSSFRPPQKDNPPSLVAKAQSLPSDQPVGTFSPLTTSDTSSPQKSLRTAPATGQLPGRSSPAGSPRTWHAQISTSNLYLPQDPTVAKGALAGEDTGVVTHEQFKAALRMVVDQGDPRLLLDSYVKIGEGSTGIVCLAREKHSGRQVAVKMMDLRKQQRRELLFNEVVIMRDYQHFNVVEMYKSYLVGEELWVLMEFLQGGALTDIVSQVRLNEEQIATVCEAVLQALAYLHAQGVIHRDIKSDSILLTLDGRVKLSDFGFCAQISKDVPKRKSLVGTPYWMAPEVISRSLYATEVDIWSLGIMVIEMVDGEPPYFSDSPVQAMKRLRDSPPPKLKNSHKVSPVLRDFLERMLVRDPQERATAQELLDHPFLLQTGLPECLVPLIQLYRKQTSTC

Chain of Serine/threonine-protein kinase 26 (Homo sapiens) (Q9P289 2-416 limits assumed): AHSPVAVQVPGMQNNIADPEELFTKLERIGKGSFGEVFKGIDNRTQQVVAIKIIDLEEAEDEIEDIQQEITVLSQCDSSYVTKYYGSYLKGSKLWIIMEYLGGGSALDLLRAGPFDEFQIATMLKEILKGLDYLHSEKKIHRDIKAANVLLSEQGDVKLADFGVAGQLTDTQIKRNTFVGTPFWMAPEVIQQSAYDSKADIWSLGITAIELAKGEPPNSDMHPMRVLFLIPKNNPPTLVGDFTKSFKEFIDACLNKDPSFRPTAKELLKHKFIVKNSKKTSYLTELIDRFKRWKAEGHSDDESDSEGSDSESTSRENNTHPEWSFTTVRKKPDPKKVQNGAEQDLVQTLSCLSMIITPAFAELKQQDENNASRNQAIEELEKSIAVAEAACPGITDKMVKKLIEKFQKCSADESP
Chain of Serine/threonine-protein kinase PAK 5 (Homo sapiens) (Q9P286 whole entry, looked up): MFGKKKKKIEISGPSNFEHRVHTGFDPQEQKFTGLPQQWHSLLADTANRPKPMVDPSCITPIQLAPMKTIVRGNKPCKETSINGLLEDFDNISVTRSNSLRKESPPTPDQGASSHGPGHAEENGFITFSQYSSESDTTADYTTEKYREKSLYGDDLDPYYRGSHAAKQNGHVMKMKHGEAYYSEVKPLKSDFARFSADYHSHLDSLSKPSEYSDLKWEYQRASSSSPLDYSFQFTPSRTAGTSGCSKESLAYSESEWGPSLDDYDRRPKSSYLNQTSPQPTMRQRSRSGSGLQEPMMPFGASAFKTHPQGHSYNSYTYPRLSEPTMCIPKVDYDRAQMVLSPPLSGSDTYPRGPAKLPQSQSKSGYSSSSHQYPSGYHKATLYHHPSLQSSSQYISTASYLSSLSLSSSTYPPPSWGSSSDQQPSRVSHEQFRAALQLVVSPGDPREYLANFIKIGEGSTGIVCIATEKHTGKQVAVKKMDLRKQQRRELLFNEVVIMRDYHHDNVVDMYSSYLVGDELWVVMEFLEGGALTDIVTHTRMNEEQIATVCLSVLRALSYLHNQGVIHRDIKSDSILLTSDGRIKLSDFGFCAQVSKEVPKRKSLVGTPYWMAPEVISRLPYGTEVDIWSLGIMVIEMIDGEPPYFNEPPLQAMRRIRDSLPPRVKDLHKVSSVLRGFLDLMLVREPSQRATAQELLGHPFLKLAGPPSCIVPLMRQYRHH
Chain of Serine/threonine-protein kinase PAK 2 (Homo sapiens) (Q13177 whole entry): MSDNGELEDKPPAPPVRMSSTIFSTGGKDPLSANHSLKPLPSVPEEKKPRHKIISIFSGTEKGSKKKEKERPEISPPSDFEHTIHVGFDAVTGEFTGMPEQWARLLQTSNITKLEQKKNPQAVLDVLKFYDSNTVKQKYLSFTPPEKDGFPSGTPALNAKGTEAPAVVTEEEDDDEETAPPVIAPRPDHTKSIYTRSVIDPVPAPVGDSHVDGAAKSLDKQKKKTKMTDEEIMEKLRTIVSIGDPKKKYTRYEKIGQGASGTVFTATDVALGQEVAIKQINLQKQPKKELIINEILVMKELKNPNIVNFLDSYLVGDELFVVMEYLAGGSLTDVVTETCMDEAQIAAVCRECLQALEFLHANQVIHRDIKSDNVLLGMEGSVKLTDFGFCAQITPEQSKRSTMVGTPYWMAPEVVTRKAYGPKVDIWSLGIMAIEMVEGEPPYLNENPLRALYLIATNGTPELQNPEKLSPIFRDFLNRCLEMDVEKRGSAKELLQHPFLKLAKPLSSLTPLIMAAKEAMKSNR
Chain of Serine/threonine-protein kinase PAK 1 (Homo sapiens) (Q13153 whole entry): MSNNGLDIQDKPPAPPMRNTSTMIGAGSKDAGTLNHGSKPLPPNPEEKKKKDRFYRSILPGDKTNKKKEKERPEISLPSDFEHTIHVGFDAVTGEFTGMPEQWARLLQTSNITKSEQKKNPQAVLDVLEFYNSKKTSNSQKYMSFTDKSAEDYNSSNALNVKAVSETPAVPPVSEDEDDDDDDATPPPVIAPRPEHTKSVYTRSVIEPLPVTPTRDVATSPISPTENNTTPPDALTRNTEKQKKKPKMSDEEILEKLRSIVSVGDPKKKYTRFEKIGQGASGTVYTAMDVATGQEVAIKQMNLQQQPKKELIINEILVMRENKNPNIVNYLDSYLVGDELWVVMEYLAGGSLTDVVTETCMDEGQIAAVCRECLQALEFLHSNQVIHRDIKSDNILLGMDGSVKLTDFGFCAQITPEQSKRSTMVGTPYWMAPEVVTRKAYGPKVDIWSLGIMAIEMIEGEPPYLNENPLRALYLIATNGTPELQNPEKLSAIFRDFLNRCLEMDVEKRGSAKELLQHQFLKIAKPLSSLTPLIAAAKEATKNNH

For the compound `CCn1c(-c2nonc2N)nc2cnc(Oc3cccc(NC(=O)c4ccc(OCCN5CCOCC5)cc4)c3)cc21`, the inhibition in assay [1] was 2.57%; in [2] it was 3.65%; in [3] it was 5.84%; in assay [4], -0.41%; in assay [5] it was 0.34%; in [6], -3.22%. Also, the inhibition in assay [7] is 2.69%; in assay [8], 1.02%; in [9], -0.29%; in assay [10] it was -6.86%.
On to `CS(=O)(=O)Nc1ccc(N/C=C2\C(=O)Nc3ccccc32)cc1`, for which the inhibition in assay [1] is -0.36%; in assay [2], -4.5%; in [3], -3.06%; in assay [4], -1.89%; in [5], -3.37%; in assay [6] it was -3.72%. The inhibition in assay [7] is -2.59%; in assay [8] it was -2.35%; in assay [9], 0.84%; in assay [10], -9.71%.
Consider `COc1cc(C)c(NC(=O)CN(C)C)cc1Nc1nc(Nc2cccc(F)c2C(N)=O)c2cc[nH]c2n1`, for which the inhibition is -2.75% in assay [1]; 2.74% in [2]; 3.36% in assay [3]; 1.54% in assay [4]; 1.5% in [5]; 1.84% in assay [6]. For the same compound, the inhibition in assay [7] was 2.37%; in assay [8], -4.59%; in [9] it was -5.11%; in assay [10] it was 5.11%.
On to `Nc1nc(-c2ccccn2)c(-c2ccc3ncccc3n2)s1`, for which the inhibition in [1] is -0.98%; in assay [2], 3.7%; in assay [3], 4.24%; in [4] it was 1.82%; in assay [5], 1.66%; in [6], 3.03%. Moreover, the inhibition is 3.63% in assay [7], 5.99% in [8], 4.49% in assay [9] and -7.45% in assay [10].
Consider `CCn1c(-c2nonc2N)nc2c(C#CC(C)(C)O)nc(OC[C@@H](N)c3ccccc3)cc21`, for which the inhibition in assay [1] was 14.1%; in assay [2] it was -5.15%; in [3], 1.43%; in assay [4] it was 3.89%; in assay [5], 36.3%; in [6], -1.93%. Moreover, the inhibition is 0.72% in assay [7], 87% in assay [8], 87.7% in [9] and 90.8% in assay [10].
On to `Fc1cccc(COc2ccc(Nc3ncnc4cc(-c5ccc[nH]5)sc34)cc2Cl)c1`, for which the inhibition in assay [1] was 3.26%; in [2] it was 5.46%; in assay [3], 5.78%; in assay [4], -0.06%; in assay [5] it was -0.55%; in [7], 1.96%. The inhibition in assay [9] is -0.78%; in assay [10] it was -2.21%.
For the compound `COc1cc2ncn(-c3cc(OCc4ccccc4C(F)(F)F)c(C(N)=O)s3)c2cc1OC`, the inhibition was found to be 3.79% in assay [2]; 7.26% in [3]; 1.94% in assay [4]; 1.77% in [5]; 5.55% in [6]; 5.02% in assay [7]. The results for the inhibition in [8], in assay [9] and in assay [10] were 1.8%, 2.59% and -0.96%, respectively.
Consider `Cn1cc(C=C2C(=O)Nc3cccnc32)c2ccccc21`, for which the inhibition in assay [1] was determined as 1.1%; in assay [2] it was 5.04%; in assay [3] it was 6%; in assay [4], 0.8%; in [5] it was 0.31%; in assay [6], 2.68%. Also, the inhibition in assay [7] was 3%; in assay [8] it was -6.57%; in assay [9], -5.19%; in assay [10], -3.53%.
On to `CS(=O)(=O)CCNCc1ccc(-c2ccc3ncnc(Nc4ccc(OCc5cccc(F)c5)c(C(F)(F)F)c4)c3c2)o1`, for which the inhibition is -0.76% in assay [1]; 6.77% in [2]; 8.2% in assay [3]; 1.44% in assay [4]; 1.87% in assay [5]; 4.46% in assay [6]. Moreover, the values for the inhibition in assay [7], in [9] and in assay [10] were 3.99%, -0.07% and -1.22%, respectively.
Consider `NS(=O)(=O)c1cccc(-c2ccc3c(NC(=O)C4CC4)n[nH]c3c2)c1`, for which the inhibition is -1.17% in [2]; 0.04% in assay [3]; -1.52% in [4]; -1.15% in assay [5]; -2.1% in [6]; -0.67% in [7]. Moreover, the inhibition in [8] is 7.33%; in [9], -5.95%; in assay [10], 2.48%.
For the compound `NC(=O)c1ccc(-c2nc(-c3ccccn3)c(-c3ccc4c(c3)OCO4)[nH]2)cc1`, the inhibition is 2.93% in assay [1]; 4.04% in assay [2]; 5.77% in [3]; 0.67% in [4]; 1.08% in assay [5]; 2.68% in [6]. The inhibition in assay [7] was 2.97%; in assay [8], -3.79%; in assay [9], -0.72%; in [10], -8.04%.
In the case of `O=C1NC(=O)C(N2CCc3ccccc32)=C1c1ccc(Cl)cc1`, the inhibition in assay [1] is -1.05%; in assay [2], 8.65%; in assay [3], 7.01%; in assay [4] it was 2.34%; in assay [5] it was 1.81%; in [6] it was 5.1%. For the same compound, the inhibition is 5.8% in assay [7], 0.62% in assay [8], -2.87% in assay [9] and 2.3% in assay [10].
Take `COc1cc2ncn(-c3cc(O[C@H](C)c4ccccc4Cl)c(C(N)=O)s3)c2cc1OC`: the inhibition is 6.45% in assay [2]; 4.82% in assay [3]; 0.59% in [4]; 0.45% in assay [5]; 4.18% in assay [6]; 6.53% in assay [7]. For the same compound, the inhibition in assay [8] amounted to 7.14%; in assay [9], 3.97%; in assay [10], 0.91%.
For `O=C1Nc2ccc(C(=O)c3ccco3)cc2C1=Cc1cc(Cl)c(O)c(Cl)c1`, the inhibition in assay [1] was 21.4%; in assay [2], 1.1%; in assay [3] it was 3.96%; in assay [4] it was 1.29%; in assay [5] it was 0.81%; in assay [6], 2.57%. Moreover, the inhibition was found to be 3.42% in assay [7], 0.93% in assay [8], 5.07% in assay [9] and 1.03% in [10].
Regarding `COc1ccc(-c2coc3ncnc(N)c23)cc1`, the inhibition in [1] was 1.26%; in assay [2], 8.03%; in [3] it was 7.01%; in assay [4], 1.73%; in assay [5] it was 1.44%; in assay [6], 4.88%. The inhibition in [7] is 4.26%; in assay [9], -5.35%; in [10], -2.56%.
On to `CS(=O)(=O)CCNCc1nc(-c2ccc3ncnc(Nc4ccc(F)c(Cl)c4)c3c2)cs1`, for which the inhibition in [1] came out at 0.43%; in assay [2], 2.77%; in assay [3], 4.21%; in assay [4] it was 1.56%; in [5] it was 1.25%; in assay [6], 2%. The inhibition in assay [7] stood at 3.08%; in assay [8], 2.01%; in [9] it was 8.16%; in assay [10], 5.79%.
Consider `CCn1c(-c2nonc2N)nc2cncc(C(=O)N3CC[C@H](N)C3)c21`, for which the inhibition in assay [1] worked out at 1.04%; in [2], 10.1%; in [3] it was 8.87%; in [4] it was 1%; in assay [5], 1.51%; in assay [6] it was 5.01%. In addition, the values for the inhibition in assay [7], in assay [9] and in assay [10] were 4.59%, 0.61% and -1.48%, respectively.
Regarding `Fc1cccc(COc2ccc(Nc3ncnc4sc(-c5cccs5)cc34)cc2Cl)c1`, the inhibition was -0.58% in assay [1]; 1.63% in [2]; 1.64% in [3]; -0.69% in [4]; -1.1% in assay [5]; -0.01% in [6]. The inhibition in assay [7] was 2.7%; in assay [8] it was -2.5%; in assay [9] it was -7.05%; in assay [10], -3.68%.
On to `Cc1ccc(NC(=O)c2ccnc(N3CCCC3)c2)cc1-c1ccc(C(=O)NCC2CC2)cc1`, for which the inhibition was determined as 6.65% in [1]; 5.46% in assay [2]; 8.39% in assay [3]; 1.66% in [4]; 0.96% in assay [5]; 4.52% in assay [6]. The inhibition in assay [7] is 5.08%; in [8], -9.56%; in assay [9] it was -5.63%; in assay [10], -2.61%.
In the case of `O=C1NC(=O)C(c2cccc(Cl)c2)=C1Nc1ccc(O)c(Cl)c1`, the inhibition in assay [1] is 11.2%; in assay [2], 2.76%; in assay [3], 4.48%; in [4] it was 0.61%; in assay [5] it was -0.45%; in [6], 1.1%. Moreover, the figures for the inhibition in assay [7] and in [10] were 1.4% and 3.63%, respectively.
With `CCc1cccc(NC(=O)Nc2ccc(Oc3ccc4nc(NC(=O)OC)[nH]c4c3)cc2)c1`, the inhibition in assay [1] came out at 2.74%; in assay [2] it was 1.22%; in assay [3], 2.79%; in assay [4], 0.53%; in assay [5] it was 0.26%; in assay [6], 0.88%. The inhibition in [7] was 2.93%; in assay [8] it was 8.59%; in assay [9] it was -2.14%; in assay [10], 15.4%.
As to `CC1=C(C(=O)Nc2ccc3[nH]ncc3c2)C(c2ccc(F)cc2)NC(=O)N1` (configuration not stated), the inhibition was -0.49% in assay [1]; 4.25% in assay [2]; 9.83% in [3]; -0.87% in [4]; -0.03% in assay [5]; 2.64% in [6]. Also, the inhibition in assay [7] was 1.55%; in assay [8], -0.45%; in assay [9], 5.58%; in [10], 2.39%.
For `NCc1ccc(-c2nc(-c3ccc(Cl)c(O)c3)c(-c3ccncc3)[nH]2)cc1`, the inhibition in assay [1] is 0.12%; in assay [2] it was 1.09%; in assay [3], 2.83%; in assay [4], -1.23%; in assay [5], -1.01%; in [6], -0.7%. For the same compound, the inhibition is -0.37% in assay [7], -6.81% in assay [9] and 7.6% in assay [10].
Take `Nc1ncnc2occ(-c3ccc(NC(=O)Nc4cc(C(F)(F)F)cc(C(F)(F)F)c4)cc3)c12`: the inhibition amounted to 4.71% in assay [2]; 3.65% in [3]; 2.1% in assay [4]; 0.99% in [5]; 2.26% in assay [6]; 3.84% in assay [7]. For the same compound, the values for the inhibition in [8], in [9] and in assay [10] were 1.39%, 4.07% and 1.06%, respectively.
Regarding `CCn1c(-c2nonc2N)nc2cncc(C(=O)N3CCNCC3)c21`, the inhibition worked out at 1.91% in assay [1]; 9.41% in assay [2]; 15.3% in assay [3]; 3.6% in assay [4]; 4.45% in assay [5]; 7.27% in assay [6]. Also, the inhibition in assay [7] was 9.28%; in [8], 6.95%; in assay [9] it was 8.13%; in assay [10], -5.05%.
As to `Cc1nn(C)c2cc(N(C)c3ccnc(Nc4cccc(S(N)(=O)=O)c4)n3)ccc12`, the inhibition in assay [1] was 2.03%; in assay [2], 5.87%; in assay [3], 4.55%; in assay [4], 0.68%; in [5], 1.06%; in assay [6], -1.47%. The inhibition in assay [7] is 2.95%; in [9], 5.34%; in [10], -4.18%.
Regarding `COc1cc2ncn(-c3cc(OCc4ccccc4Cl)c(C(N)=O)s3)c2cc1OC`, the inhibition in assay [1] is -3.28%; in assay [2], 3.48%; in assay [3], 1.43%; in assay [4], -1.4%; in assay [5], -1.31%; in assay [6] it was -3.29%. The inhibition was 1.37% in [7], -3.38% in assay [8], 0.31% in assay [9] and -7.38% in [10].
